# PubChem BioAssay AID602144 (Vanderbilt Specialized Chemistry Center, 2011)
# Several values for one entry are separate records, joined by “and”; a condition that tells them apart may be missing. Identical values can stand only once. Values without a mark were called inactive. Activity calls are given as the source filed them. Rule as the data show it: active = remaining activity below about 50%; inactive = the rest.
# Target: Phospholipase D1 (Homo sapiens) (UniProt Q13393)
# Test: cellular phospholipase D1 activity inhibition – Calu-1 cells, single concentration (AID 602144);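 also: tested at 200 nM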
# Details: cellular PLD1 activity, hits give low values
# Chain of Phospholipase D1 (Homo sapiens) (Q13393 whole entry, looked up): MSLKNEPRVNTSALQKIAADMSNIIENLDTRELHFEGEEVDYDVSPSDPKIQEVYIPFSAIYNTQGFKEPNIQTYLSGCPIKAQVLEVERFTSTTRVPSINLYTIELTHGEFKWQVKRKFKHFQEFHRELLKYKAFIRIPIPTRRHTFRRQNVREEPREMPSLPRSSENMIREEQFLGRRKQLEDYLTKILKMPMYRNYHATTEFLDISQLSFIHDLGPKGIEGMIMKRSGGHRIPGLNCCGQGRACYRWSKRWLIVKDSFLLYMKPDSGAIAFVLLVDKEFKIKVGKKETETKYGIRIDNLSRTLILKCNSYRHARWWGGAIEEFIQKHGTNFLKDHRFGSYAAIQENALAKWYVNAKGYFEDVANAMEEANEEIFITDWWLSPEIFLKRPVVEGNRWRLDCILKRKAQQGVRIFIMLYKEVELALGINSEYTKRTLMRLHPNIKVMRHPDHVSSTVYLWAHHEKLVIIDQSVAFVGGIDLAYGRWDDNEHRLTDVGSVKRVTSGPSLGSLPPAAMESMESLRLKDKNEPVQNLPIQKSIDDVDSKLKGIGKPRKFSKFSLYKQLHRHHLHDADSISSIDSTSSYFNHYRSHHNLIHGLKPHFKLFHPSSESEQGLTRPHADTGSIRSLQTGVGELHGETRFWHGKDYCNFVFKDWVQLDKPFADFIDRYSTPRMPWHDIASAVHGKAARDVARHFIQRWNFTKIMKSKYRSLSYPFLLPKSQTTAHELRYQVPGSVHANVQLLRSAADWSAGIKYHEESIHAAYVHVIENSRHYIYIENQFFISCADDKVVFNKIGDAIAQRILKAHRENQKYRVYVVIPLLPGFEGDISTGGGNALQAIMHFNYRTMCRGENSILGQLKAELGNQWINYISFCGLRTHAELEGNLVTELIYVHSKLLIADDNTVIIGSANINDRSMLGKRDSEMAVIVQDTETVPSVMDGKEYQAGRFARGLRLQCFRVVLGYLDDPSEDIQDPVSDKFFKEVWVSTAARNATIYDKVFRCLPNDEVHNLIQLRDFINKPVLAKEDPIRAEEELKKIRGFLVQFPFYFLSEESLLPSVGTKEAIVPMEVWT
# Chain of Phospholipase D1 (Homo sapiens) (Q13393 whole entry, looked up): as above
row,Compound,remaining activity
1,O=C(NCCN1CCC2(CC1)C(=O)NCN2c1cccc(F)c1)c1cccc(F)c1,100%
2,O=C(NCCN1CCC2(CC1)C(=O)NCN2c1cccc(F)c1)c1ccc(Cl)cc1Cl,110%
3,O=C(NCCN1CCC2(CC1)C(=O)NCN2c1cccc(F)c1)c1ccc(OC(F)(F)F)cc1,96.9%
4,O=C(NCCN1CCC2(CC1)C(=O)NCN2c1ccc(Cl)cc1)c1cnc2ccccc2c1,94.2%
5,O=C(NCCN1CCC2(CC1)C(=O)NCN2c1ccccc1)c1ccc(-c2ccccc2)o1,132%
6,O=C(NCCN1CCC2(CC1)C(=O)NCN2c1cccc(Br)c1)c1ccc2ccccc2c1,76.6%
7,O=C(CCCl)NCCN1CCC2(CC1)C(=O)NCN2c1cccc(F)c1,75.7%
8,O=C(NCCN1CCC2(CC1)C(=O)NCN2c1ccc(Cl)cc1)c1cc2cc(F)ccc2[nH]1,79.4%
9,O=C1c2ccccc2C(=O)N1CCCN1CCC2(CC1)C(=O)NCN2c1ccccc1,84.6%
10,CC(C)[C@@H](CN1CCC2(CC1)C(=O)NCN2c1ccccc1)NC(=O)c1cnc2ccccc2c1,18.3% (active)
11,CCCCCC(=O)NCCN1CCC2(CC1)C(=O)NCN2c1cccc(F)c1,109%
12,CC(C)[C@@H](CN1CCC2(CC1)C(=O)NCN2c1ccccc1)NC(=O)c1ccc2ccccc2c1,20.7% (active)
13,O=C(NCCN1CCC2(CC1)C(=O)NCN2c1ccc(F)cc1)c1cnc2ccccc2c1,60.5%
14,O=C(NCCCN1CCC2(CC1)C(=O)NCN2c1ccccc1)c1cnc2ccccc2c1,99%
15,O=C(NCCN1CCC2(CC1)C(=O)NCN2c1ccc(Br)cc1)c1ccc2ccccc2c1,92.7%
16,O=C(CCc1ccc(F)cc1)NCCN1CCC2(CC1)C(=O)NCN2c1ccccc1,69.5%
17,O=C(CCN1CCC2(CC1)C(=O)NCN2c1ccccc1)Nc1cnc2ccccc2c1,123%
18,O=C(NCCN1CCC2(CC1)C(=O)NCN2c1ccc(F)c(F)c1)c1cc2cc(F)ccc2[nH]1,69.1%

row,Compound,remaining activity
1,O=C(c1cnc2ccccc2c1)N1CC(N2CCC(n3c(=O)[nH]c4cc(Br)ccc43)CC2)C1,81.6%
2,O=C(NCCN1CCC2(CC1)C(=O)NCN2c1ccccc1)c1cccc(F)n1,138%
3,O=C(NCCN1CCC2(CC1)C(=O)NCN2c1ccccc1)c1ccc2c(c1)C(=O)OC2=O,103%
4,O=C(NCCN1CCC2(CC1)C(=O)NCN2c1ccccc1)c1cscn1,92.4%
5,O=C(NCCN1CCC2(CC1)C(=O)NCN2c1ccc(F)cc1)c1cc2ccccc2[nH]1,32.3% (active)
6,O=C(NCCN1CCC2(CC1)C(=O)NCN2c1ccc(Cl)cc1)c1ccc2ccccc2c1,103%
7,O=C(NCCN1CCC2(CC1)C(=O)NCN2c1ccc(Cl)cc1)c1ccc(F)cc1,123%
8,CC1(C)C(C(=O)NCCN2CCC3(CC2)C(=O)NCN3c2ccccc2)C1(C)C,104%
9,COc1ccc(CC(=O)NCCN2CCC3(CC2)C(=O)NCN3c2cccc(F)c2)cc1OC,108% and 107%
10,O=C(NCCN1CCC2(CC1)C(=O)NCN2c1ccc(F)cc1)c1cc2cc(F)ccc2[nH]1,48.1% (active)
11,C[C@@H](CN1CCC2(CC1)C(=O)NCN2c1ccccc1)NC(=O)c1ccc2ccccc2c1,4.56% (active)
12,C[C@@H](CN1CCC2(CC1)C(=O)NCN2c1ccccc1)NC(=O)[C@@H]1C[C@H]1c1ccccc1,70.5%
13,O=C(NCCN1CCC2(CC1)C(=O)NCN2c1ccc(Cl)cc1)c1cc2ccccc2[nH]1,61.5%
14,O=C(NCCN1CCC2(CC1)C(=O)NCN2c1ccccc1)c1ccc(F)cc1O,107%
15,C[C@@H](CN1CCC2(CC1)C(=O)NCN2c1ccc(F)c(F)c1)NC(=O)c1cnc2ccccc2c1,5.04% (active)
16,C[C@H](N)CN1CCC2(CC1)C(=O)NCN2c1ccccc1 (tested in a mixture with another compound),96.4%
17,O=C(NCCN1CCC2(CC1)C(=O)NCN2c1ccccc1)c1cnc2ccccc2c1,130%
